The results in this text go back to PubChem BioAssay.

Assay [1] can be described thus: stimulators of nuclear beta-catenin in C2C12, primary screen, imaging, WNT3A-conditioned medium, mouse C2C12, NPC library (AID 1117326; in the data active = nuclear beta-catenin stimulation mostly above about 4.2%, no sharp cut-off; inactive = mostly below about 10%; note: reference of the scale not given here). The following applies: stronger effect = higher value.
Assay [2] can be described thus: stimulators of insulin release from INS-1E, primary screen, cell-based, 5 mM glucose, NPC library (AID 1117329;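 active = compound raises insulin release from rat beta cells at 5 mM glucose, no numeric limit stated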; note: reference of the scale not given here). The note with it: rat INS-1E insulin secretion, at 10 µM, stronger effect = higher value.
Assay [3] in a line: growth inhibition of GSK3B-pretreated HCT116 cells – cell-based, CellTiter-Glo, 0.2 to 20 µM (AID 1117336;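 active = compounds lowering colon cancer cell viability after pretreatment blocking the GSK3B kinase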). The note with it: HCT116 viability after GSK3B inhibitor, at 20 µM, stronger effect = higher value.
The nature of assay [4]: inhibition of endothelial tube formation, primary screen, imaging, VEGF stimulated, CD31 staining, tube area, NPC library (AID 1117340). The note with it: VEGF-stimulated ADSC/ECFC co-culture, at 10 µM, stronger effect = higher value.
Assay [5] in a line: glucagon-like peptide 1 release enhancers, primary assay, NCI-H716 cell line, NPC library (AID 1117341;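 active = compound raises GLP1 secretion from the human gut endocrine cells, with no numeric limit stated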; note: reference of the scale not given here). The following applies: NCI-H716 cells, at 10 µM, stronger effect = higher value.
A short description of assay [6]: HCT116 colon cancer cell growth inhibition, primary screen, CellTiter-Glo luminescence, NPC library (AID 1117342;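 active = compounds that lower survival of HCT116 colon cancer cells in the luminescence readout, no numeric limit stated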). The following applies: at 20 µM (top of the series).
Assay [7] in a line: CellTiter-Glo luminescent readout of SW480 viability loss, NPC library primary (AID 1117343;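 active = compounds that lower viability of the colon cancer cells in the luminescence readout, with no numeric limit stated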). The note with it: CellTiter-Glo luminescence; at 20 µM (top of the series). (In general: Cellular ATP, detected with luciferase, serves as a proxy for viable cell number.)
Assay [8] in a line: decreased DLD-1 cellular survival, CellTiter-Glo luminescent readout, NPC compound collection, primary HTS (AID 1117346;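 active = compounds that lower survival of DLD-1 colon cancer cells in the luminescence readout, no cutoff given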). The note with it: DLD-1 viability, CellTiter-Glo luminescence; at 20 µM (top of the series).

Activity calls are given as the source filed them.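 Rule for the calls, unless noted: active = compound that reduces growth-factor-driven endothelial tube area in a mixed cell culture, no cutoff stated; inactive = the rest.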

On to `NC(=O)NC1N=C([O][Al])NC1=O` (centres undefined), for which the nuclear beta-catenin stimulation in assay [1] (at 10 µM) is 0.7% (inactive); in assay [1] (stimulation, at 2 µM), -0.2%. Also, the insulin secretion stimulation in assay [2] was 0.3% (inactive). Further, the viability decrease in assay [3] was 13.8% (inactive). For the same compound, in assay [4], the tube area decrease was 0.8% (inactive). The GLP1 secretion stimulation in assay [5] is -2.5% (inactive). Also, in assay [6], the inhibition of viability was 2.07% (inactive). The viability decrease (inhibition) in assay [7] was 19.8% (inactive); in assay [8], -4.5% (inactive).

`CCOC(=O)C1=C(O)c2ccccc2S(=O)(=O)N1C`: the nuclear beta-catenin stimulation in assay [1] (at 10 µM) is -1.5% (inactive); in assay [1] (stimulation, at 2 µM), -0.7%. Besides, the insulin secretion stimulation in assay [2] is 0.9% (inactive). The viability decrease in assay [3] was -6% (inactive). Moreover, in assay [4], the tube area decrease is -19.5% (inactive). Also, the GLP1 secretion stimulation in assay [5] is -4% (inactive). The inhibition of viability in assay [6] was 10.3% (inactive). Also, the viability decrease (inhibition) in assay [7] is 12% (inactive); in assay [8], 4.2% (inactive).

Take `COC(=O)C1=C(C)NC(C)=C(C(=O)OCCc2ccc(N3CCN(C(c4ccccc4)c4ccccc4)CC3)cc2)C1c1cccc([N+](=O)[O-])c1` (centres undefined): the nuclear beta-catenin stimulation was 2.5% (inactive) in assay [1] (at 10 µM) and 0.7% in assay [1] (stimulation, at 2 µM). Also, the insulin secretion stimulation in assay [2] was 0% (inactive). For the same compound, the viability decrease in assay [3] is 14.1% (inactive). Also, the tube area decrease in assay [4] is 44.2% (active). Moreover, the GLP1 secretion stimulation in assay [5] is -3.4% (inactive). Besides, the inhibition of viability in assay [6] is 32.3% (inactive). For the same compound, the viability decrease (inhibition) in assay [7] was 39.1% (inactive); in assay [8], -1.2% (inactive).

As to `Nc1ncnc(Nc2ccccc2)n1`, the nuclear beta-catenin stimulation in assay [1] (at 10 µM) was 0.5% (inactive); in assay [1] (stimulation, at 2 µM), 0.6%. In assay [2], the insulin secretion stimulation was -1.2% (inactive). For the same compound, in assay [3], the viability decrease was 3.65% (inactive). Also, the tube area decrease in assay [4] was -16% (inactive). In assay [5], the GLP1 secretion stimulation is -0.9% (inactive). Further, the inhibition of viability in assay [6] is 2.7% (inactive). The viability decrease (inhibition) in assay [7] is 51.8% (active); in assay [8], 19.1% (inactive).

On to `[O-][n+]1ccccc1SSc1cccc[n+]1[O-]`, for which the nuclear beta-catenin stimulation in assay [1] (at 10 µM) is 78.1% (active); in assay [1] (stimulation, at 2 µM), 34%. Besides, in assay [2], the insulin secretion stimulation was -0.2% (inactive). In assay [3], the viability decrease is 51% (active). Besides, the tube area decrease in assay [4] is 103% (active). Besides, in assay [5], the GLP1 secretion stimulation is 15.1% (inactive). Besides, the inhibition of viability in assay [6] was 51.9% (active). In addition, the viability decrease (inhibition) in assay [7] was -68.5% (inactive); in assay [8], 1.15% (inactive).

On to `COc1ccc(CC2c3cc(OC)c(OC)cc3CCN2CCC(=O)OCCCCCOC(=O)CCN2CCc3cc(OC)c(OC)cc3C2Cc2ccc(OC)c(OC)c2)cc1OC` (centres undefined), for which the nuclear beta-catenin stimulation in assay [1] (at 10 µM) was -1.1% (inactive); in assay [1] (stimulation, at 2 µM) it was 0.5%. Also, the insulin secretion stimulation in assay [2] was 2.2% (inactive). Further, the viability decrease in assay [3] is -6.9% (inactive). In addition, the tube area decrease in assay [4] is -3.5% (inactive). The GLP1 secretion stimulation in assay [5] was -3.9% (inactive). Also, the inhibition of viability in assay [6] was -6.4% (inactive). The values for the viability decrease (inhibition) in assay [7] and in assay [8] were 39.7% (inactive) and -10.6% (inactive), respectively.

Consider `CCCC(=O)O[C@]1(C(=O)CCl)[C@@H](C)C[C@H]2[C@@H]3CCC4=CC(=O)C=C[C@]4(C)[C@@]3(F)C(=O)C[C@@]21C`, for which the nuclear beta-catenin stimulation is 3.8% (inactive) in assay [1] (at 10 µM) and -0.1% in assay [1] (stimulation, at 2 µM). The insulin secretion stimulation in assay [2] is 3% (inactive). Also, the viability decrease in assay [3] is 0.4% (inactive). For the same compound, the tube area decrease in assay [4] was 36.7% (inactive). In assay [5], the GLP1 secretion stimulation was -0.4% (inactive). For the same compound, the inhibition of viability in assay [6] was 70.5% (active). Also, the values for the viability decrease (inhibition) in assay [7] and in assay [8] were 99.8% (active) and 47% (inactive), respectively.

In the case of `NC(Cc1ccc([N+](=O)[O-])cc1)C(=O)O` (centres undefined), the nuclear beta-catenin stimulation in assay [1] (at 10 µM) was -0.2% (inactive); in assay [1] (stimulation, at 2 µM), 0%. Further, the insulin secretion stimulation in assay [2] was -0.8% (inactive). Also, the viability decrease in assay [3] was -7.7% (inactive). Besides, in assay [4], the tube area decrease was -16.5% (inactive). Besides, the GLP1 secretion stimulation in assay [5] was -0.7% (inactive). In assay [6], the inhibition of viability is -2.8% (inactive). In addition, the viability decrease (inhibition) in assay [7] was -1.7% (inactive); in assay [8] it was -20.4% (inactive).

As for `COc1cc2[nH]c(=O)[nH]c(=O)c2cc1OC`, the nuclear beta-catenin stimulation in assay [1] (at 10 µM) was 0.1% (inactive); in assay [1] (stimulation, at 2 µM), 1.1%. The insulin secretion stimulation in assay [2] is -1.8% (inactive). Further, in assay [3], the viability decrease is 6.35% (inactive). Also, in assay [4], the tube area decrease is -8.3% (inactive). The GLP1 secretion stimulation in assay [5] was 3.1% (inactive). Besides, in assay [6], the inhibition of viability is -1.4% (inactive). Besides, the viability decrease (inhibition) in assay [7] is 47.6% (inactive); in assay [8], 0.05% (inactive).

For the compound `C#Cc1ccc(-c2ccccc2F)cc1`, the nuclear beta-catenin stimulation in assay [1] (at 10 µM) is -1.3% (inactive); in assay [1] (stimulation, at 2 µM), -2.1%. Besides, in assay [2], the insulin secretion stimulation was 0.3% (inactive). In addition, in assay [3], the viability decrease was -3.5% (inactive). For the same compound, the tube area decrease in assay [4] was 7.2% (inactive). Further, the GLP1 secretion stimulation in assay [5] was -0.7% (inactive). Also, the inhibition of viability in assay [6] was 0.6% (inactive). Moreover, the values for the viability decrease (inhibition) in assay [7] and in assay [8] were -12.8% (inactive) and 18.8% (inactive), respectively.

With `C#C[C@]1(O)CC[C@@H]2[C@@H]3CCC4=CCCC[C@@H]4[C@H]3C(=C)C[C@@]21CC`, the nuclear beta-catenin stimulation in assay [1] (at 10 µM) is 1% (inactive); in assay [1] (stimulation, at 2 µM) it was -0.9%. For the same compound, the insulin secretion stimulation in assay [2] is -1.9% (inactive). Besides, in assay [3], the viability decrease is 99.1% (active). Besides, the tube area decrease in assay [4] was 55.3% (active). The GLP1 secretion stimulation in assay [5] was -7.2% (inactive). Also, the inhibition of viability in assay [6] was 99% (active). In addition, the values for the viability decrease (inhibition) in assay [7] and in assay [8] were 102% (active) and 101% (active), respectively.

With `CCc1cc2cc(OC)c(OC)cc2c(Cc2ccccc2)n1`, the nuclear beta-catenin stimulation in assay [1] (at 10 µM) was 7.1% (inactive); in assay [1] (stimulation, at 2 µM), 3.1%. The insulin secretion stimulation in assay [2] is 15.8% (inactive). In addition, in assay [3], the viability decrease was 46.2% (inactive). The tube area decrease in assay [4] is 18.5% (inactive). Further, the GLP1 secretion stimulation in assay [5] is 3.6% (inactive). Also, the inhibition of viability in assay [6] is 41.3% (inactive). Further, the viability decrease (inhibition) in assay [7] is -9.7% (inactive); in assay [8], 25.5% (inactive).

Consider `CCOc1ccc(C(=O)OCCN(CC)CC)cc1`, for which the nuclear beta-catenin stimulation was -1% (inactive) in assay [1] (at 10 µM) and -1.4% in assay [1] (stimulation, at 2 µM). Also, the insulin secretion stimulation in assay [2] was -0.6% (inactive). For the same compound, in assay [3], the viability decrease was 6.1% (inactive). Also, the tube area decrease in assay [4] is -2.2% (inactive). For the same compound, the GLP1 secretion stimulation in assay [5] was 1.9% (inactive). Also, in assay [6], the inhibition of viability is 43.8% (inactive). Besides, the results for the viability decrease (inhibition) in assay [7] and in assay [8] were 20.4% (inactive) and 8.4% (inactive), respectively.

As to `CCCCCCCC(=O)OCC(O)CO` (centres undefined), the nuclear beta-catenin stimulation in assay [1] (at 10 µM) was -2% (inactive); in assay [1] (stimulation, at 2 µM), -1.7%. Moreover, in assay [2], the insulin secretion stimulation is 2.1% (inactive). For the same compound, the viability decrease in assay [3] was -10.8% (inactive). The tube area decrease in assay [4] was -3.1% (inactive). Also, the GLP1 secretion stimulation in assay [5] is -3.4% (inactive). In addition, in assay [6], the inhibition of viability was -7.47% (inactive). In addition, the viability decrease (inhibition) is 16.9% (inactive) in assay [7] and -20.5% (inactive) in assay [8].

As to `CCO[C@@H]1O[C@H](C(COCc2ccccc2)OCc2ccccc2)[C@H](OCc2ccccc2)[C@H]1O` (some centres undefined), the nuclear beta-catenin stimulation in assay [1] (at 10 µM) was -1.3% (inactive); in assay [1] (stimulation, at 2 µM), -1.2%. In addition, in assay [2], the insulin secretion stimulation is 2.2% (inactive). Further, the viability decrease in assay [3] was 15.1% (inactive). Besides, in assay [4], the tube area decrease was 28.6% (inactive). In addition, the GLP1 secretion stimulation in assay [5] is 6.9% (inactive). For the same compound, the inhibition of viability in assay [6] is 81.6% (active). Moreover, the viability decrease (inhibition) in assay [7] was 63.5% (active); in assay [8], 44.6% (active).

In the case of `O=[N+]([O-])c1ccc(Oc2ccc(N=C=S)cc2)cc1`, the nuclear beta-catenin stimulation was 36.7% (inactive) in assay [1] (at 10 µM) and 1.6% in assay [1] (stimulation, at 2 µM). Moreover, the insulin secretion stimulation in assay [2] was -0.5% (inactive). Further, the viability decrease in assay [3] is 97.7% (active). In addition, the tube area decrease in assay [4] was 108% (active). Further, in assay [5], the GLP1 secretion stimulation was -5% (inactive). In addition, the inhibition of viability in assay [6] was 98.9% (active). Also, the figures for the viability decrease (inhibition) in assay [7] and in assay [8] were 95.7% (active) and 100% (active), respectively.
